Source: PubChem BioAssay
VACV Venus inh: qHTS for Stage-Specific Inhibitors of Vaccinia Orthopoxvirus: Venus Reporter Primary qHTS; Vaccinia virus Venus reporter expression, fluorescence; Potency, µM (titrated, usually from 36.5 µM), inactives show at the top dose activity change, negative = inhibition, most hits filed as inhibitors; 330,000 compounds, 0.46% hits; calls by dose curve; tested in A549 cells; also: potency is read from the fitted curve at half-maximal effect; nearly all actives have a fitted effect of over 30% in size
Vaccinia mCherry: qHTS for Stage-Specific Inhibitors of Vaccinia Orthopoxvirus: mCherry Reporter Primary qHTS | Potency, µM (doses to about 36.5 µM), for the others: at the top dose activity change, negative = inhibition, usual class: inhibitors | Vaccinia virus mCherry reporter infection, fluorescence | 310,000 compounds, 0.63% hits; calls by dose curve; tested in A549 cells; also: potency is read from the fitted curve at half-maximal effect; nearly all actives have a fitted effect of over 35% in size
Lassa entry inh: qHTS for Inhibitors of binding or entry into cells for Lassa Virus. Lassa virus pseudotype entry inhibition, cell reporter. Potency, µM (series often up to 37.9 µM), for the others: top-dose activity change, negative = inhibition, most hits filed as inhibitors. 300,000 compounds, 1.2% hits. AID 540256, 2011; calls by dose curve; tested in HEK293 cells; also: potency is read from the fitted curve at half-maximal effect; nearly all actives have a fitted effect of over 50% in size
HCV inh: qHTS Assay for Inhibitors of Hepatitis C Virus (HCV); Huh7.5.1 HCVcc-Cre infection, luciferase reporter, 44 h; Potency, µM (highest dose often 41.8 µM), for inactives: at the highest dose activity change, negative = inhibition, usual class: inhibitors; 340,000 compounds, 3.4% hits; AID 651820, 2012; active = well fitted inhibition curve with a large enough effect; inconclusive = small, poorly fitted or top-dose-only effect, or another doubt; inactive = no such curve, though single readings can be large or run the other way; also: potency is read from the fitted curve at half-maximal effect
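After 44 h co-culture of compound, cells and HCVcc-Cre (~0.5 moi), substrate is added for 15 min at room temperature and luciferase measured over 15 sec. Cells were seeded at 1,000/well and pre-cultured 4 h.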
MARV entry inh: qHTS for inhibitors of binding or entry into cells for Marburg Virus; Marburg virus pseudotyped entry inhibition, cell reporter; Potency, µM (top dose mostly 37.8 µM), for inactives: at the top dose activity change, negative = inhibition, actives largely listed as inhibitors; 300,000 compounds, 1.8% hits; AID 540276, 2011; calls by dose curve; tested in HEK293 cells; also: potency is read from the fitted curve at half-maximal effect
HCMV inh: qHTS Assay for inhibitors of the human cytomegalovirus (HCMV). HFF cells, HCMV-luciferase reporter, 72 h; active compounds read low. activity change, negative = inhibition, % at 57.5 µM. 410,000 compounds, 4.5% hits. AID 1259415, 2018; in the data active = activity change below about -60%; inconclusive = no clear call, values can overlap the other calls; inactive = above about -39%
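Luciferase read-out from HCMV-luciferase-infected HFFs (MOI 1 PFU/cell) 72 h post infection at 37C; compounds added after 16 h cell attachment; activity normalized between buffer-only basal and Salinomycin (10uM) inhibitor controls.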
Numbers without * were called inactive; i = inactive; u = inconclusive; x = no result shown; + = active, no number; [ ] = another dose, or the depositor's remark. Compounds with a hit are over-represented: about 7.8% of the library has one in this group of screens. % is scaled to controls: 0 for no effect and ±100 for the full control effect.

SMILES	VACV Venus inh	Vaccinia mCherry	Lassa entry inh	HCV inh	MARV entry inh	HCMV inh
Cc1ccc(C(=O)Nc2ccc(Br)cc2)cc1S(=O)(=O)NCc1ccccc1	u	u	u	x	x	-69.1*
COc1cccc2c1C(=O)c1c(O)c3c(c(O)c1C2=O)C[C@@](O)(C(=O)CO)C[C@@H]3O[C@H]1C[C@H](N)[C@H](O)[C@H](C)O1	469.0%	72.8%	0.366µM*	-0.3%[8.37 µM]	0.731µM*	-97.7*
CCOC(=O)C1=C(c2ccccc2)N=c2s/c(=C\c3ccc(O)cc3)c(=O)n2C1c1cccs1 (stereo not given)	i	54.2%	16.4µM*	10µM*	u	44.7
O=C(COc1ccc(Cl)cc1Cl)Nc1ccc(C(=O)Nc2ccccc2C(=O)O)cc1	x	x	x	-7.6%	x	-28.1
Cc1ccc(Cn2ncc(Cl)c(Cl)c2=O)cc1	u	-21.7%	u	11.2µM*	u	-9.9
Clc1ccc2c(ccc[n+]2CCc2ccccc2)c1	8.3%	-19.2%	x	x	x	x
O=C1c2ccccc2-c2nccnc21	x	x	-7.4%	24.9%	-6.3%	63.4
CCOC(=O)c1cccc(P(=O)(C(C)(C)C)C(C)(C)C)c1	-6.7%	i	4.2%	3.4%	15.5%	-15.9
CCc1nc(SCC(=O)Nc2ccc(NC(C)=O)cc2)n[nH]1	-2.0%	-14.0%	6.7%[46.1 µM]	x	13.8%[46.1 µM]	24.1
Cc1cc(C)cc(OCCSc2nc3ccc(NC(=O)c4cccs4)cc3s2)c1	-1.8%	-5.8%	11.2%[46.1 µM]	x	-8.7%[46.1 µM]	-22.2
CCOC(=O)c1ccc(Oc2c(C)oc3cc(OS(C)(=O)=O)ccc3c2=O)cc1	-12.6%	-19.5%	4.9%	u	u	-76.6*
CCN1CCN(c2ncc3c(n2)CCN(Cc2sccc2C)C3)CC1	-15.6%	-17.4%	-26.5%[46.1 µM]	x	x	-8.9
CC(=O)c1ccc(NC(=O)Nc2ccc(NS(=O)(=O)c3ccc(C)cc3)cc2)cc1	u	u	-17.5%	11.2µM*	-25.1%	-22.4
CCOc1ccc(C(=O)c2cnc3ccc(Cl)cc3c2S(=O)(=O)c2ccc(C)cc2)cc1	-10.2%	-14.1%	x	x	u	11.8
Nc1cc2nc3ccccc3oc-2cc1=O	u	u	x	-0.4%	x	-91.2*
CCCOc1cccc(C2c3c(oc4cc(C)c(C)cc4c3=O)C(=O)N2CCCN2CCOCC2)c1 (stereo not given)	-11.0%	-14.2%	-17.0%[46.1 µM]	x	u	u
Cc1cc(C(=O)Nc2ccccc2-c2nc(CNC(=O)c3sc(C)nc3C)c(C)o2)c(C)o1	6.2%	-3.3%	x	x	x	x
COc1cc(N)c(Cl)cc1C(=O)OCCN1CCCCC1	x	x	u	x	-14.3%	x
O=C(Nc1ccc(Br)cc1)c1cc(Br)cc(Br)c1O	x	x	x	x	x	-99.1*
COc1ccc(-c2csc(NC(=O)c3ccccc3F)n2)cc1	x	x	x	5.3%	x	-37.5
O=[N+]([O-])/C=C/c1cn(Cc2ccc(F)cc2)c2ccccc12	-29.6%	u	u	8.91µM*	7.3µM*	u
CNc1ncnc2c1ncn2[C@H]1C[C@H](O)[C@@H](CO)O1	3.7%	-4.1%	x	x	x	x
O=C(Cc1ccc(Cl)cc1)N/N=C/c1ccccc1	x	x	x	5.3%	x	-68.2*
COc1cc(=O)n2c(c1C(=O)N(C)Cc1nccs1)CCN(Cc1cccc(F)c1F)CC2	-0.5%	-5.5%	x	x	x	x
COC(=O)C1=C(C)N(Cc2ccccc2)C(=O)NC1c1cccc(C(F)(F)F)c1 (stereo not given)	x	x	x	x	16.7%[14.2 µM]	x
SMILES	VACV Venus inh	Vaccinia mCherry	Lassa entry inh	HCV inh	MARV entry inh	HCMV inh
COC(=O)c1cccnc1-n1c(=O)c2cccnc2n(CC(=O)Nc2ccccc2F)c1=O	0.1%	-4.9%	0.9%[46.1 µM]	x	-0.3%[46.1 µM]	9.4
CCOc1ccc(NC(=O)CSc2nc3c(oc4ccccc43)c(=O)n2-c2ccccc2C)cc1	-14.2%	-21.5%	x	x	u	-81.7*
COc1ccc(C(=O)N(Cc2cc3cccc(C)c3nc2N(C)C)CC2CCCO2)cc1 (stereo not given)	10.8%	-10.9%	x	x	x	x
CS(=O)(=O)N1CCc2cc(C(=O)Nc3cccc(F)c3)ccc21	-7.1%	2.9%	5.6%[46.1 µM]	x	u	67.4
O=[N+]([O-])NC1=NCN(Cc2ccco2)CN1Cc1ccco1	-8.9%	-7.6%	8.8%	u	0.282µM*	u
CCN(CC)c1ccc(/C=C(\C#N)c2nc(-c3cccs3)c(NC(C)=O)s2)cc1	x	x	x	12.6µM*	-6.8%	x
COc1ccc(-n2ncc(C(=O)Nc3ccc4c(c3)OCCO4)c2C2CCN(C(=O)OC(C)(C)C)CC2)cc1	-17.2%	-21.3%	u	x	x	+
COc1ccccc1NC(=O)c1cc(=O)c2ccc(C)c(C)c2o1	3.3%	-3.4%	23.2%[46.1 µM]	x	u	-9.4
O=C(Nc1nncs1)C1CC(=O)N(CCc2ccc(F)cc2)C1 (stereo not given)	0.0%	-1.5%	-3.5%[46.1 µM]	8.5%	-0.2%[46.1 µM]	-66.0*
Cc1ccc(NC(=O)CN2C(=O)CCc3cc(S(=O)(=O)N4CCOCC4)ccc32)cc1N(C)C	0.2%	-9.4%	-1.4%[46.1 µM]	x	x	10.8
COc1ccc(Nc2ncnc3c2cnn3C)c(OC)c1	-8.5%	i	28.8%[46.1 µM]	x	x	-2.6
CC(=O)NCC1CCCN(Cc2cn(-c3ccccc3)nc2-c2ccc3c(c2)OCO3)C1 (stereo not given)	-6.7%	-3.2%	1.6%	-10.5%	-2.6%	-27.9
NS(=O)(=O)c1ccc(N/N=C/c2cn(-c3ccccc3)nc2-c2ccccc2)c([N+](=O)[O-])c1	x	x	x	10µM*	x	-81.0*
CCOC(=O)C(NC(=O)CC(C)C)(Nc1sc(C)c(CC)c1C#N)C(F)(F)F (stereo not given)	-8.7%	-12.4%	-6.6%	-5.6%	14.1%	-39.5
COc1ccc(C(=O)n2nc(-c3ccco3)nc2NCc2cccs2)cc1	-13.2%	-9.5%	12.0%[46.1 µM]	x	7.6%[46.1 µM]	30.2
Cn1c(N)c(C(=O)CCl)c(=O)n(Cc2ccccc2)c1=O	u	-30.6%	-1.1%	4.1%	4.0%	-22.3
Nc1nc(OCc2ccccc2)c2[nH]cnc2n1	u	-21.2%	u	-1.1%	u	-73.2*
O=C1CCC[C@@H]2[C@@H](Cc3ccccc3)[C@H](N3CCN(c4ccccc4)CC3)C[C@@H]3CCN1[C@@H]32	u	u	x	26.4%	x	-79.7*
Cc1nc(C)c(-c2csc(Nc3ccc(F)cc3)n2)s1	-17.8%	u	u	4.47µM*	u	-9.5
COc1ccc(-c2ccccc2-c2noc3ccccc23)cc1	x	x	x	x	x	-1.3
COC(=O)CN1C(C(=O)c2ccccc2)=C(OC(=O)c2ccccc2)c2ccccc2S1(=O)=O	-14.3%	-10.1%	18.8%[46.1 µM]	x	-4.4%[46.1 µM]	-0.6
O=[N+]([O-])c1cnccc1-n1nnc2ccccc21	u	u	x	x	x	-63.5*
COc1ccc(C(CNC(=O)CSc2ccccc2C)N(C)C)cc1 (stereo not given)	-5.5%	-12.2%	-4.2%	19.6%	-23.1%[46.1 µM]	-4.9
CC(Nc1nc(-c2ccccc2)nc2ccccc12)c1ccccc1 (stereo not given)	u	-0.1%	x	-29.6%	x	50.3
COc1ccccc1C1=NNC(=NCc2ccccc2)SC1	-18.6%	-11.1%	12.2%	-26.3%	u	-60.2*
O=C(Nc1cccnc1)c1cc(-c2ccc(Br)cc2)nc2ccccc12	5.2%	i	u	3.16µM*	u	39.9
Cc1ccc(-c2nnc(Nc3ccc(Br)cc3)c3ccccc23)cc1S(=O)(=O)N1CCCCC1	-11.9%	-12.3%	u	x	x	-15.0
